Reference: PubChem BioAssay (NCI)
This is part of a sample that, as a whole, favours compounds with a hit. Of some 79,000 tested, about 15% had one in any assay. A number with no mark means an inactive call. Activity calls are given as the source filed them. Cut-off read from the data, not from the text of the source: active = growth inhibition above about 70%; inactive = the rest.

assay: NCI Yeast Anticancer Drug Screen. Data for the sgs1 mgt1 strain (AID 161);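 note: 0% = growth of cultures given vehicle only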; conditions: S. cerevisiae sgs1 mgt1 strain, at 50.0 µM (retest, dose inferred, filed as 5.0), stronger effect = higher value
How it was run: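 Yeast cells carrying a defined DNA-repair defect were exposed to test compounds. Growth inhibition was measured relative to vehicle-treated controls.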

| SMILES | growth inhibition |
| --- | --- |
| CC(=O)NNc1nc(C)c(C(=O)NNC(=O)C(=O)Nc2c(C)cccc2C(C)C)s1 | 89% (active) |
| COc1cc(C2CC(=O)c3ccccc3O2)ccc1O (centres undefined) | 98% (active) |
| CCC1CCC2C3CC=C4CC(OC(C)=O)C(N)CC4(C)C3CCC12C (centres undefined) | 93% (active) |
| COc1ccccc1C1c2cc3c(cc2OC(N2CCOCC2)C1C)OCO3 (centres undefined) | 47% |
| O=C1C=C/C(=C(/c2ccc(O)c(O)c2)c2ccccc2S(=O)(=O)O)C=C1O | 2% |
| N#CSC#Cc1ccc(C#CSC#N)cc1 | 97% (active) |
| Cc1c2ccccc2c(CCl)c2ccc3ccccc3c12 | 99% (active) |
| Oc1ccc(C(=C(Br)c2ccccc2)c2ccc(O)cc2)cc1 | 99% (active) |
| Clc1ccc(/C=N/Nc2c3ccccc3nc3ccccc23)c(Cl)c1 | 83% (active) |
| CCCC#CCCOC(=O)c1cc([N+](=O)[O-])cc([N+](=O)[O-])c1 | 99% (active) |
| CCOc1ccc2c(c1)n([O-])c1ccccc1[n+]2=O | 99% (active) |
| COc1ccc(/C(Cl)=C(\c2ccc(OCCN(C)C)cc2)c2ccc(OC(=O)C(C)(C)C)cc2)cc1 | 18% |
| CCCCCCCCCCCCCCCCSC(=NC)NC | 100% (active) |
| N#Cc1ccc(Oc2nc3ccccc3nc2-c2ccccc2)cc1 | 52% |
| Cc1ccc2c(c1)nc1n2C(N)=Nc2ccccc2S1 | 45% |
| COc1cc(NCc2ccc3nc(-c4ccccc4)c(N)nc3c2)cc(OC)c1OC | 7% |
| O=C(OCCC1CCCCC1)c1cc([N+](=O)[O-])cc([N+](=O)[O-])c1 | 70% (active) |
| O=C1c2ccc3ccccc3c2CCC1[n+]1ccc2ccccc2c1 (centres undefined) | 79% (active) |
| Cc1cc(NC(=S)SCc2ccc(Cl)cc2)c([N+](=O)[O-])cc1C | 96% (active) |
| N#CC(O)C(Br)(Br)Br (centres undefined) | 46% |

| SMILES | growth inhibition |
| --- | --- |
| C[CH2][Ge]([CH2]C)[CH2]C.C[CH2][Ge]([Cl])[CH2]C.C[CH2][Ge][CH2]C | 96% (active) |
| COC1C(=[N+]=[N-])C(=O)NC(=O)N1C1OC(COC(c2ccccc2)(c2ccccc2)c2ccccc2)C(O)C1O (centres undefined) | 18% |
| CC(=O)Oc1ccc(C)c(C(C)C(Cl)(Cl)Cl)c1 (centres undefined) | 26% |
| OC(c1ccccc1)c1cccc(Br)c1 (centres undefined) | 55% |
| CC/C(=C1\C=CC(=O)S1)C(CC)c1ccc(OC(C)=O)cc1 (centres undefined) | 98% (active) |
| COc1ccc(/C=C2/C(=O)NC3SC=C(c4cccc([N+](=O)[O-])c4)N23)cc1 (centres undefined) | -1% |
| O=C1O/C(=C2\OC(=O)c3ccccc32)c2ccccc21 | 1% |
| Clc1ncccc1-n1cccc1/C=N\N=C/c1cccn1-c1cccnc1Cl | 94% (active) |
| Clc1nc2cc3nc(Cl)c(Cl)nc3cc2nc1Cl | 24% |
| CC(=O)c1c2c(cc3c1CC1(Cc4cc5c(cc4C1)C(=O)CCC5)C3)CCCC2 (centres undefined) | 27% |
| CCCCOS(=O)(=O)c1ccc(C)cc1 | 7% |
| C[N+]1(c2ccccc2)C=C(c2ccccc2)SC1=S (centres undefined) | 36% |
| COc1ccc(/C=N/N=c2\[nH][nH]/c(=N\N=C\c3ccc(OC)c4ccccc34)c3ccccc23)c2ccccc12 | 76% (active) |
| CCCCCCCCCCCCCCCCN | 98% (active) |
| CCCCCCCCCCCC[S+](C)C | 83% (active) |
| CP(=O)(c1ccccc1)c1ccccc1 | -14% |
| CCCCCCCCCCCC(=O)OC/C=C/COC(=O)c1ccccc1 | 69% |
| O=C(O)CCC(O)=C1S(=O)(=O)OCCOS1(=O)=O | -3% |
| CCOC(=O)C1SC(=Nc2cccc(Cl)c2C)N=C1C (centres undefined) | 91% (active) |
